# Screening data deposited in PubChem by several laboratories.
# ugtP null kill: growth inhibition of ugtP-null S. aureus, primary screen, RN4220 ugtP deletion, OD600. 16 h. growth inhibition, % (concentration not given with the values). actives 0.54% (n = 330,000). AID 1259309, 2017; in the data active = growth inhibition above about 68%;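 note: plate controls were untreated wells for no effect and antibiotic for full effect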
# PfHsp40 yeast: rescue of yeast from PfHsp40 toxicity, primary screen, S. cerevisiae, ATP luminescence | S. cerevisiae expressing PfHsp40, growth rescue | growth rescue, % at 12.5 µM | actives 0.68% (n = 340,000); in the data active = growth rescue above about 28%, passing the limit was not always enough;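 note: yeast W303a lacking pdr1 and pdr3 grown in galactose medium; growth measured after three days at 30 °C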
# Sa RN4220 lethal: growth inhibition of S. aureus RN4220, primary screen, OD600. inhibition, % (test concentration not listed). 16 h. actives 0.33% (n = 330,000); in the data active = inhibition above about 85%;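 note: plate controls were untreated cells for no effect and reference antibiotic for full effect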
# BJeLR lethal: MLPCN primary cell-based screen for lethality selective to Ras in HRASV12 cells; BJeLR (HRASV12) viability, CellTiter-Glo ATP luminescence, 48 h; inhibition, % (no concentration beside the values); actives 0.17% (n = 300,000); in the data active = inhibition above about 50%
# CCHFV vOTU inh: CCHFV vOTU protease inhibitors, primary screen, biochemical, Pep-AMC substrate, fluorescence; Crimean-Congo hemorrhagic fever virus L polyprotein viral ovarian tumor (vOTU) protease …; actives 0.55% (n = 370,000); inhibition, % at 11.5 µM; in the data active = inhibition above about 30%; note: 0% = vehicle wells with enzyme and 100% = no enzyme wells
# An asterisk follows results filed as active; · = no result shown. In the library only some 1.6% were active in any assay of this set; here they are far more common.
SMILES,ugtP null kill,PfHsp40 yeast,Sa RN4220 lethal,BJeLR lethal,CCHFV vOTU inh
C=C1C(=O)C23CCC4C(C)(C(=O)OC)CCCC4(C)C2CCC1(O)C3 (stereo not drawn),·,242*,·,·,2
NC(=O)CCN(C(=O)c1cccc(S(=O)(=O)N2CCc3ccccc32)c1)c1ccccc1,5,47*,5,·,-5
COc1ccc(Cn2c(/C=C/c3ccccc3)nc3ccccc32)cc1,-29,-1,-11,1,-29
CC(=O)N1CCN(c2cc3c(cc2F)c(=O)c(C(=O)O)cn3C2CC2)CC1,99*,1,98*,-2,-25
CCCCC(=O)NC(=S)Nc1ccc(S(=O)(=O)N2CCCC2)cc1,94*,0,5,0,10
COc1cccc(NC(=O)n2ncc3c(C)cccc32)c1,19,1,-3,54*,-9
Cc1ccc(NC(=O)CSc2ccc(-c3ccccn3)nn2)c(C)c1,2,105*,-1,6,0
O=C(Cc1ccccc1)NC1(O)C(=O)c2ccccc2C1=O,·,0,·,-2,24
O=c1[nH]c(CN2CCN(c3ccccc3O)CC2)nc2scc(-c3ccccc3Cl)c12,0,29*,2,4,9
O=C(O)c1cccc2c1C(=O)c1ccccc1-2,4,0,4,0,0
CCCSc1ccc([C@@H]2[C@@H]3C(=O)N(C)C(=O)[C@@H]3[C@]3(C(=O)OC)CCCN23)cc1OC,·,63*,·,·,·
C=CCOc1ccc(/C=C/C(C)=NO)cc1,6,·,10,·,·
CCOC(=O)c1c(/N=C/c2c(O)n(-c3ccc(F)cc3)c(=S)[nH]c2=O)sc2c1CCCC2,1,41*,2,15,5
O=C(Nc1cccc([N+](=O)[O-])c1)c1ccc2ccccc2c1O,86*,1,86*,24,-2
Cc1cc(C)c2c(CCl)cc(=O)oc2c1,·,-1,·,56*,0
CC1CCC(=O)N(CCSc2ccc(Br)cc2)CC1 (stereo not drawn),-10,·,8,·,·
CCN1C(=O)C2C(C1=O)C(c1ccc(OC)cc1)N1C(=O)c3ccccc3NC(=O)C21 (stereo not drawn),0,·,5,·,·
Cc1ccc(N2C(=O)C(F)(F)C2c2ccccc2)cc1 (stereo not drawn),·,7,·,6,8
CN(CC(=O)Nc1ccccc1Cl)C(=O)C1CCN(S(=O)(=O)c2ccc3c(c2)OCCO3)CC1,1,0,3,9,17
CC1(C)Cc2c(c(-c3ccccc3)[nH]c(=O)c2C#N)CS1,9,0,0,5,5
Cc1cc(NS(=O)(=O)c2ccc(C3CCCCC3)cc2)no1,-37,510*,22,-3,19
COc1c(N2CCNC(C)C2)c(F)cc2c(=O)c(C(=O)O)cn(C3CC3)c12 (stereo not drawn),100*,·,100*,5,·
O=C(COC(=O)c1ccc(Cl)nc1)Nc1cc(S(=O)(=O)N2CCCCC2)ccc1Cl,3,173*,6,-1,-1
Cc1[nH][nH]c(=O)c1C(c1ccc(-c2ccc(Cl)c(C(=O)O)c2)o1)c1c(C)[nH][nH]c1=O,5,-2,4,·,24
COc1ccc(C(=O)NC(=S)NNC(=O)c2ccc(O)cc2)cc1[N+](=O)[O-],-2,52*,11,-5,16
SMILES,ugtP null kill,PfHsp40 yeast,Sa RN4220 lethal,BJeLR lethal,CCHFV vOTU inh
O=C(c1ccc(N2CCN(C(=O)c3ccccc3Br)CC2)cc1)c1cccc(F)c1,7,34*,0,5,14
CCOc1ccc(NC(=O)C(NC(=O)c2ccccc2)C(C)CC)cc1 (stereo not drawn),5,·,4,·,·
O=C(NN=Cc1ccsc1)c1cc2ccccc2o1,2,·,1,·,·
C=CCSc1nc2c(c(C3CC=CCC3)c1C#N)CCC2 (stereo not drawn),97*,0,-4,-9,-9
Cc1cccc(C)c1NC(=S)Nc1ccc(Cl)c(Cl)c1,-12,-1,19,7,-1
O=C(O)C/C(=C\c1cccc(NC(=O)c2ccccc2Cl)c1)c1nc2ccccc2s1,4,28*,9,-4,26
O=c1ccn(C2OC(CO)C(O)C2O)c(=O)[nH]1 (stereo not drawn),3,·,4,·,·
COc1ccc(OC)c(-c2nnc3n2N=C(c2ccc(OC)c(OC)c2)CS3)c1,7,-1,11,·,18
CCn1cc(C(=O)NCc2cccnc2)c(=O)c2cc(F)c(N3CCN(C(=O)c4ccco4)CC3)cc21,100*,-1,96*,0,-17
COc1cc(NCCCCCCCN)c2ncccc2c1,0,1,6,0,·
N=c1c2c(n(Cc3ccc(Cl)c(Cl)c3)c3c1CCC3)CCCC2,99*,-2,91*,49,-1
CC(=NO)c1ccc(Cl)cc1Cl,4,·,6,·,·
COc1ccc(C(=O)/C(=C/O)N=Nc2ccc(F)cc2)cc1,·,0,·,10,-1
COc1cccc(/C=N/Nc2ncnc3scc(-c4ccccc4)c23)c1O,·,422*,·,70*,18
COc1cc(C(=O)O/N=C2\C=CC(=O)C=C2C)cc(OC)c1OC,·,-1,·,·,-5
S=c1[nH]nc(-c2cc(-c3ccccc3)n[nH]2)n1N=Cc1c(Cl)cccc1Cl,0,·,8,·,·
Cc1[nH]c2ccccc2c1C(=O)COC(=O)c1ccc([N+](=O)[O-])s1,96*,-2,90*,1,0
CN(C)C1C(=O)C(C(N)=O)=C(O)[C@@]2(O)C(=O)C3=C(O)c4c(O)cccc4[C@@](C)(O)C3CC12 (stereo partly drawn),100*,·,100*,·,·
Cc1ccc(S(=O)(=O)c2cnc3cc(C)nn3c2N)cc1,7,32*,5,-7,1
c1ccc(C2OC3c4cccc5cccc(c45)C3N2c2ccccc2)cc1 (stereo not drawn),84*,1,-6,-4,10
NC1=NCC(Cc2ccccc2)N1CCc1cc(C(F)(F)F)cc(C(F)(F)F)c1 (stereo not drawn),-1,·,-16,·,·
CC(CC1CC2=C(CC1(C)C)C(C)(C)CCC2)=NNC(N)=S (stereo not drawn),-26,·,-3,·,·
O=C(O)COc1ccccc1C(Nc1cccnc1)c1cc(Cl)c2cccnc2c1O (stereo not drawn),8,106*,9,7,·
COC(=O)c1ccc(C23CC4(C2)C(CN(Cc2ccc(-c5ccccc5)cc2)C4c2ccccc2)C3c2ccc(Cl)nc2)cc1 (stereo not drawn),2,·,1,·,·
COc1ccc(S(=O)(=O)NCc2cc(=O)n(C)c(=O)n2C)cc1F,4,-1,1,-2,4
Nc1[nH]c(=O)ncc1F,1,370*,7,9,-6
CCOC(=O)C1CCN(C(=O)c2cc3c(=O)n4cccc(C)c4nc3s2)CC1,-1,32*,1,3,-18
Cc1cccn2c(=O)c(C=C(C#N)C(=O)NC3CCS(=O)(=O)C3)c(N3CCC(C)CC3)nc12 (stereo not drawn),-15,·,6,·,·
